Screening results: PubChem BioAssay, National Center for Advancing Translational Sciences (NCATS)
IL1B secr inh: blocks inflammasome-driven IL-1 beta release. THP-1 LPS/ATP IL-1B secretion, AlphaLISA, 16 h; hits give low values. activity change, % at 57.5 µM. 4.7% of 360,000 active. AID 743279; in the data active means activity change below about -50%; inconclusive means mostly about -30% to -49%
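THP-1 cells pretreated 1 hr with compounds (up to 57.5 uM final), then stimulated with LPS (250 ng/mL final) plus ATP (1.25 mM final); secreted IL-1B measured by AlphaLISA after 16 hr, decreased signal indicating inhibition.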
TDP1 cell noCPT: qHTS for Inhibitors of human tyrosyl-DNA phosphodiesterase 1 (TDP1): qHTS in cells in absence of CPT; DT40 Tdp1-/- hTDP1 cells, no CPT, ATP luminescence, 48 h; Potency, µM (series often up to 46.2 µM), most hits filed as inhibitors; 15% of 420,000 active; AID 686978, 2013; further: nearly all actives have a fitted effect of over 55% in size
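Readout: luminescence from CellTiter-Glo after 30 min in the dark at RT. Cells: DT40 Tdp1-/- with stable hTDP1, 400/well. Exposure: compounds alone, ≥48 hr, 37 °C.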
HepG2 tox: counter-screen for TGF-b inhibitors: cytotoxicity in HepG2 cells | HepG2 CAGA-GFP viability, ATP luminescence, 18 h | Potency, µM (titrated, usually from 46.1 µM), usual class: cytotoxic | 0.76% of 410,000 active | AID 588856
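CellTiter-Glo luminescence gave cytotoxicity after 18 hours at 37 degrees C. The cells were HepG2 CAGA-GFP in 1% FBS DMEM, stimulated with 500 pg/mL TGF-beta after compound addition. %Activity was normalised to no-cell wells (complete cell-killing) and DMSO (no toxicity), and curves were fitted and classified.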
TGFb SMAD3 inh: TGF-b pathway inhibition; AID 588855; Potency, µM (titrated, usually from 46.1 µM), actives largely listed as inhibitors; 1.2% of 410,000 active; HepG2 CAGA-GFP TGF-b/SMAD3 reporter, GFP fluorescence, 18 h; TGF-beta stimulated, 500 pg/mL final; further: nearly all actives have a fitted effect of over 65% in size
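Smad-responsive CAGA-GFP expression was quantified in HEPG2 cells exposed to compounds and 500 pg/mL final TGF-beta for 18 h at 37 degrees C; unstimulated wells defined full inhibition.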
TDP1 cell CPT: growth inhibition of DT40 Tdp1-/-;hTDP1 cells with camptothecin (screen for TDP1 inhibitors); AID 686979; 12% of 420,000 active; chicken DT40 Tdp1-/-;hTDP1 cells + 20 nM CPT, ATP luminescence, 48 h; Potency, µM (doses to about 46.2 µM), most hits filed as inhibitors; further: nearly all actives have a fitted effect of over 55% in size
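Chicken DT40 Tdp1-/- cells complemented with human TDP1, 400 cells/well, exposed to compounds plus 20 nM camptothecin for at least 48 h at 37 C; viability read as ATP content by CellTiter-Glo luminescence.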
TDP1 block: blocks human tyrosyl-DNA phosphodiesterase 1 | AID 485290 | Potency, µM (series often up to 130 µM), hits mostly inhibitors | recombinant TDP1, AlphaScreen DNA substrate cleavage | Q9NUW8 | 0.28% of 350,000 active; further: nearly all actives have a fitted effect of over 40% in size
Target sequence (Q9NUW8 whole entry, looked up): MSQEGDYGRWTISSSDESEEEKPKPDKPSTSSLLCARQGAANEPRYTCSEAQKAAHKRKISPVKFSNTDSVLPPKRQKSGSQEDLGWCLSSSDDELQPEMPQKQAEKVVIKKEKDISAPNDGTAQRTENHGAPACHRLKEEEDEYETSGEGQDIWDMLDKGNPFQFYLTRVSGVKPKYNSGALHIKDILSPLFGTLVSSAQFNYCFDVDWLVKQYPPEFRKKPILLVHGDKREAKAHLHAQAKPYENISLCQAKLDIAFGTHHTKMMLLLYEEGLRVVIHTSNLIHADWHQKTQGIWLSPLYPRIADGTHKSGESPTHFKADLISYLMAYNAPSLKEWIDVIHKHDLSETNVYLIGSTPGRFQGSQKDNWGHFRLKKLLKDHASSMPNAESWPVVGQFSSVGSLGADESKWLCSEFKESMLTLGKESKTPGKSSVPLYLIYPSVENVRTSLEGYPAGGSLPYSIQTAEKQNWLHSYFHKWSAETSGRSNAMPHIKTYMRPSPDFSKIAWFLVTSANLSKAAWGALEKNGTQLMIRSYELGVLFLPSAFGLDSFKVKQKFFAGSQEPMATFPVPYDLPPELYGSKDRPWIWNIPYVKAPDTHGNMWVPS
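E. coli-derived human Tdp1, 1 nM final. Cpd preinc 15 min RT; substrate 15 nM final, 5 min RT; AS bead mix 10 ug/ml final, 10 min RT. Signal loss = tyrosine-FITC cleavage. No-enzyme wells = max signal.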
Hits are given with their value; - = inactive; ? = inconclusive; . = no result shown; [ ] = another dose, or the depositor's remark. Shown are actives, neighbours in structure and some others; about 18% of the full set was active somewhere. Unless noted, the call rests on the fitted dose curve; in most records, active means well fitted curve in the direction sought with a large enough effect; inconclusive means small, poorly fitted or top-dose-only effect, or another doubt; inactive means no such curve, though single readings can be large; an effect the other way counts as inactive or inconclusive.

SMILES	IL1B secr inh	TDP1 cell noCPT	HepG2 tox	TGFb SMAD3 inh	TDP1 cell CPT	TDP1 block
COC(=O)C1CCN(C(=O)c2oc3c(Cl)cc(C)cc3c2C)CC1	-	21µM	-	-	?	-
O=C(CSc1nnc(-c2ccc3c(c2)OCO3)n1-c1ccccc1)c1ccccc1	-	23µM	-	-	16µM	-
CC1CC(C)CN(C(=O)CSc2nc(Cc3cccs3)nc3ccccc23)C1 (stereo not drawn)	-60.5	20.6µM	-	?	?	-
Nc1nc(SCC(=O)Nc2ccc(OCc3ccccc3)cc2)n[nH]1	-	?	-	-	-	70.8µM
CCc1cc2c(=O)c(-c3nc4ccccc4n3C)c(C)oc2c(CN2CCOCC2)c1O	-	9.2µM	-	-	8.2µM	-
COCCN(Cc1cc2ccc(C)c(C)c2nc1Cl)C(=O)N1CCOCC1	?	?	-	-	?	-
O=C1CN(C(=O)c2ccc(Cl)c(S(=O)(=O)N3CCc4ccccc43)c2)c2ccccc2N1	-	21µM	-	-	16µM	.
CC(C)(C)OC(=O)N1CCc2onc(-c3ccc(-n4cc(C5=CCCCC5)nn4)cc3)c2C1=O	-	?	.	.	?	.
CC1(C(=O)NCc2cccnc2)Cc2c(-c3cccc(C(F)(F)F)c3)ccnc2O1 (stereo not drawn)	-	20.6µM	-	-	23.1µM	.
COC(=O)[C@H](Cc1c[nH]c2ccccc12)NCc1cccc(B(O)O)c1	-66	-	-	-	-	.
COc1ccccc1CNC(=O)c1cccc(NC(=O)N2CCSc3ncccc32)c1	.	?	-	-	?	-
CN1CCN(c2ncc3nc(-c4ccccc4)c(=O)n(-c4ccccc4)c3n2)CC1	.	-	.	.	-	.
COc1cccc(-c2cn3c(n2)sc2cc(C(=O)NCCCc4ccccc4)ccc23)c1	.	4.61µM	-	-	6.51µM	-
C/C(=N\Nc1nc2ccccc2[nH]1)c1ccc(N2CCOCC2)cc1	-96.0	16.4µM	-	-	?	-
CC(/C=C/C=C/c1ccccc1)=N\NC(=O)c1cccnc1	-	?	-	-	-	-
CN(CC(=O)Nc1ccc(C#N)cc1)Cc1ccc(Cl)cc1	-	?	-	-	?	-
Nc1nc(SCC(=O)Nc2cccc(C(F)(F)F)c2)n[nH]1	.	-	-	-	-	.
Cc1cc(-c2cc(F)cc3c2OC(CNC(=O)CCn2cncn2)C3)ccc1F (stereo not drawn)	.	-	.	.	-[9.04 µM]	.
COC(=O)c1cn(CC(=O)Nc2ccccc2C)c2ccccc12	-	-	-	-	-	.
Cc1ccccc1CC(=O)N1CCC(CCC(=O)NC2CC2)CC1	-	-	-	-	-	.
CCOc1ccccc1NC(=O)N1CCN(C)c2ncccc21	.	?	-	-	-	-
Cc1noc2ncnc(N3CCN(c4ccc(F)cc4)CC3)c12	-	18µM	-	-	?	-
CCC(=O)N1CCc2cc(S(=O)(=O)NC(Cc3ccccc3)C(=O)Nc3cccc(OC)c3)ccc21 (stereo not drawn)	.	?	-	-	?	-
Cc1ccc(CNC(=S)NC2CCC(C(C)(C)C)CC2)cc1 (stereo not drawn)	-	23µM	-	?	?	-
CCOC(=O)NC(=O)CSc1nnc(C2CC2)n1Cc1ccco1	-	-	-	-	-	-
SMILES	IL1B secr inh	TDP1 cell noCPT	HepG2 tox	TGFb SMAD3 inh	TDP1 cell CPT	TDP1 block
CCCCCCCC/C=C\CCCCCCCC(N)=O	.	-[4.12 µM]	.	.	-[4.12 µM]	-
O=C(NCCCN1CCCC1)c1cc(Sc2ccc(F)cc2)nc2ccccc12	-51.8	-	-	-	-	-
COc1cc(Cl)c(NC(=O)c2cc(S(=O)(=O)N3CCOCC3)cn2C)c(OC)c1	.	-	-	-	-	-
Cc1ccc(C2=NOC3(CC(=O)N(c4ccc(C)cc4)C3=O)C2)cc1 (stereo not drawn)	-	-	-	?	-	-
Cc1cc(C)c2nc3sc(C(=O)N4CCOCC4)c(N)c3cc2c1	-	0.21µM	-	?	0.58µM	.
COc1cccc(C2=NN(C(=O)c3ccccc3)C(O)(C(F)(F)F)C2)c1 (stereo not drawn)	-	21µM	-	-	16µM	-
COC(CNC(=O)c1ccc2nc(-c3ccccc3)c(-c3ccccc3)nc2c1)OC	?	12µM	-	-	?	-
COCc1cc(=O)[nH]c(Nc2nc(C)c3cc(OC)ccc3n2)n1	.	.	.	.	.	-
